Results as given in PubChem BioAssay AID977607 (Broad Institute, 2014).
Hit rate of the full screen: of about 1,500 compounds, about 460 (31%) were called active. Not shown: some 1% with an inconclusive outcome.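 How the source made its calls: active means curve reaches 40% activation over neutral controls at an AC40 no higher than the top valid tested concentration; inconclusive means no clear call, values can overlap the other calls; inactive means signal moving opposite to the expected increase, and the rest.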 A selection follows. Results with a measured potency or affinity are listed apart.

Test: GLuc-reported insulin release enhancers, glucose-stimulated beta cells – cell-based, INS-1E, Gaussia luciferase, luminescence, cherry-pick, set 2, dose response (AID 977607);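 further: 0% = median of the plate neutral control wells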
Details: INS-1E GLuc insulin secretion reporter, 2-3 h, active compounds read high; at 35 µM, 100% = signal doubled over neutral wells unless noted

Row | SMILES | max activation
1 | CCCCc1[nH]c(=O)c(C#N)c2c1CCCC2 | 16.7% (inactive)
2 | Cc1c(OCC(=O)NCc2ccccn2)ccc2c3c(c(=O)oc12)CCCC3 | 27.3% (inactive)
3 | NNc1nc(-c2ccccc2)c2ccccc2n1 | -19.6% [at 0.046 µM, 100% = signal doubled over neutral wells] (inactive)
4 | CCn1c(=O)[nH]c(=O)c2c(N)c(C(=O)c3cc(F)ccc3F)sc21 | 27.3% (inactive)
5 | COC(=O)N1CCCCC1c1cc(C(=O)NCc2ccc(Cl)c(Cl)c2)no1 (stereo not drawn) | -38.9% (inactive)
6 | CC(C)COc1ccc(Br)cc1CNC(C)(C)C | -18.4% [at 11 µM, 100% = signal doubled over neutral wells] (inactive)
7 | COCCN1Cc2cccc(C(=O)NCc3ccccc3OC)c2C1=O | -20% [at 0.0016 µM, 100% = signal doubled over neutral wells] (inactive)
8 | CSc1ccc(/C=N/N(C)S(=O)(=O)c2ccc(C)cc2)cc1 | -22.1% (inactive)
9 | Cc1ccc(S(=O)(=O)/N=C2\CN(C)C(=O)N2C)cc1 | -21.8% [at 3.8 µM, 100% = signal doubled over neutral wells] (inactive)
10 | CCCc1nc(-c2cc3cc(C)ccc3[nH]c2=O)no1 | -13.2% [at 1.2 µM, 100% = signal doubled over neutral wells] (inactive)
11 | O=C(O)c1c(NC(=O)N2CCOCC2)sc2c1CCCC2 | -10.1% [at 0.0016 µM, 100% = signal doubled over neutral wells] (inactive)
12 | CCOC(=O)c1c(N)c(C#N)c2n1CCCC2 | -17% [at 0.0016 µM, 100% = signal doubled over neutral wells] (inactive)
13 | CCOc1ccc(C(=O)NCC(=O)OCCN2C(=O)c3ccccc3C2=O)cc1OCC | -25.4% [at 0.135 µM, 100% = signal doubled over neutral wells] (inactive)
14 | O=S(=O)(NCC1CCCO1)c1ccc(Cl)nc1 (stereo not drawn) | -19.6% [at 3.8 µM, 100% = signal doubled over neutral wells] (inactive)
15 | Cc1noc(C)c1S(=O)(=O)NC(=O)C1(C)CCN1C(=O)C1(c2ccc(Cl)cc2)CCC1 (stereo not drawn) | -18.9% [at 0.135 µM, 100% = signal doubled over neutral wells] (inactive)
16 | CC1(C(=O)N2CCCCC2)CCN1C(=O)C1(c2ccccc2)CC1 (stereo not drawn) | -16.5% [at 0.046 µM, 100% = signal doubled over neutral wells] (inactive)
17 | CCCCNC(=O)C1(C)CCN1C(=O)c1cc2ccccc2s1 (stereo not drawn) | -22.6% [at 3.8 µM, 100% = signal doubled over neutral wells] (inactive)
18 | CCSc1ncnc2c(C#N)c3n(c12)CCCCC3 | -11.2% [at 0.005 µM, 100% = signal doubled over neutral wells] (inactive)
19 | Cc1cc(=O)[nH]c2c1c(C)nn2C1CCCC1 | -15.7% [at 1.2 µM, 100% = signal doubled over neutral wells] (inactive)
20 | CCCCOc1ccc(-c2nnn(CC(=O)c3c[nH]c4ccccc34)n2)cc1 | -22.5% (inactive)
21 | CCN1CCN(c2ccc(S(=O)(=O)N3CCCCC3)cc2NC(=O)c2cc3ccccc3o2)CC1 | -44.3% (inactive)
22 | Cc1cccc(C)c1NC(=O)C1c2ccccc2Oc2ccccc21 | 22.9% (inactive)

Row | SMILES | max activation
23 | CCCCOC(=O)c1cc(-c2ccc(/C=N/n3cnnc3)o2)ccc1Cl | 9.8% [at 1.2 µM, 100% = signal doubled over neutral wells] (inactive)
24 | O=C(CNC(=O)c1ccco1)N/N=C/c1ccc(C(=O)O)cc1 | 52.9% [at 11 µM, 100% = signal doubled over neutral wells] (inactive)
25 | O=C(c1ccc2c(c1)OCO2)N1CCc2ccccc2C1 | 14.5% (inactive)
26 | CC(C)Oc1ccc(C(=O)CCN2CCOCC2)cc1 | -16% (inactive)
27 | CC(=O)NC1C(=O)N(CCN2CCOCC2)c2ccc(Br)cc21 (stereo not drawn) | -15.1% [at 3.8 µM, 100% = signal doubled over neutral wells] (inactive)
28 | O=C(CCN1CCOCC1)c1ccc(N2CCCCC2)cc1 | -35% [at 3.8 µM, 100% = signal doubled over neutral wells] (inactive)
29 | CC1(c2ccc(OC(F)F)cc2)NC(=O)N(CC(=O)Nc2cccc(S(N)(=O)=O)c2)C1=O (stereo not drawn) | -16.7% (inactive)
30 | C=CCN(CC=C)S(=O)(=O)c1ccc(C(=O)Nc2sc3c(c2C(N)=O)CCCCC3)cc1 | -33.8% [at 3.8 µM, 100% = signal doubled over neutral wells] (inactive)
31 | C[C@H](O)[C@@H]1CN2CCc3ccc(-c4ccc5c(c4)OCO5)cc3[C@@H]2C[C@@H]1N(C)C(=O)c1cccc(Cl)c1 | 18.9% [at 0.42 µM, 100% = signal doubled over neutral wells] (inactive)
32 | CC(C(=O)N1CCC(C(N)=O)CC1)N(c1ccc(Oc2ccccc2)cc1)S(C)(=O)=O (stereo not drawn) | 28.2% [at 0.42 µM, 100% = signal doubled over neutral wells] (inactive)
33 | COc1ccc(CCNC(=O)CCc2ccccc2)cc1OC | -19.6% [at 0.42 µM, 100% = signal doubled over neutral wells] (inactive)
34 | COc1ccc(CCNC(=O)CCc2ccccc2O)cc1OC | -17.8% [at 0.005 µM, 100% = signal doubled over neutral wells] (inactive)
35 | CC(=O)NCCNC(=O)CNC(=O)c1ccc(Cl)cc1 | -16.4% [at 0.0016 µM, 100% = signal doubled over neutral wells] (inactive)
36 | CCNc1nc(NC(C)CC)nc(ON=C(C)C)n1 (stereo not drawn) | 31.8% (inactive)
37 | COc1cccc2cc(-c3cc(=O)oc4cc(C)c(O)cc34)oc12 | 15.9% [at 3.8 µM, 100% = signal doubled over neutral wells] (inactive)
38 | COCCN(CCOC)Cc1cc(=O)oc2cc(C)c(C)cc12 | -22.4% [at 0.046 µM, 100% = signal doubled over neutral wells] (inactive)
39 | O=C(NCCN1CCN(C(=O)c2ccccc2Cl)CC1)C(=O)NCc1ccccc1 | 23.3% [at 0.005 µM, 100% = signal doubled over neutral wells] (inactive)
40 | CC(O)c1nc2ccc(Cc3ccc4nc(C(C)O)[nH]c4c3)cc2[nH]1 (stereo not drawn) | -15% [at 0.0016 µM, 100% = signal doubled over neutral wells] (inactive)
41 | CCNc1nc(NC(C)C)nc(N(C)C#N)n1 | 18.9% (inactive)
42 | O=C(NN=C1CCCC1)c1cc(-c2ccccc2)n[nH]1 | -11.9% [at 1.2 µM, 100% = signal doubled over neutral wells] (inactive)
43 | COc1ccc(/C=N/NC(=O)c2cc(-c3ccc4c(c3)OCO4)n[nH]2)cc1OC | 26.5% [at 3.8 µM, 100% = signal doubled over neutral wells] (inactive)
